From the supplement of paper PMC6555819

Legend:
Assay in all cases: PBM binding z-score (relative to random genomic background probes); higher = stronger binding; sequences stand for … in GC…GCGATTGACAGCGTAGAATGAAGG
[1] = tested on: PPARg:RXRa DBDmut IVT, anti-RXR (DBD mutation: RXRa K156A/R161A, NR concentration 270 nM, RXRa partner concentration 90 nM)
Outline: (§1)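 On custom Agilent 4×180K arrays, double-stranded probes with 34-nt variable regions carried direct-repeat seeds, single-nucleotide variants, half-site ablations or random human genomic background. Ligand-free nuclear receptor dimers were applied for 1 h, and binding was read with antibodies against each partner (one per run). Binding z-scores come from regression-normalized fluorescence, with the random background probes as reference.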

[2] = tested on: PPARg:RXRa IVT, anti-PPARg (NR concentration 270 nM, RXRa partner concentration 90 nM)
Outline: as §1

[3] = tested on: PPARg DBDmut:RXRa IVT, anti-PPARg (DBD mutation: PPARg1 K132A/R137A, NR concentration 270 nM, RXRa partner concentration 90 nM)
Outline: as §1

[4] = tested on: PPARg DBDmut IVT, anti-PPARg (DBD mutation: PPARg1 K132A/R137A, NR concentration 270 nM)
Outline: as §1

[5] = tested on: PPARg homodimer (NR concentration 180 nM)
Outline: as §1

[6] = tested on: PXR:RXRa (NR concentration 270 nM, RXRa partner concentration 90 nM)
Outline: as §1

[7] = tested on: PXR homodimer (NR concentration 270 nM)
Outline: as §1

[8] = tested on: RARa:RXR (NR concentration 270 nM, RXRa partner concentration 90 nM)
Outline: as §1

[9] = tested on: RARa homodimer (NR concentration 270 nM)
Outline: as §1

[10] = tested on: RARb:RXRa (NR concentration 270 nM, RXRa partner concentration 90 nM)
Outline: as §1

[11] = tested on: RARb homodimer (NR concentration 270 nM)
Outline: as §1

[12] = tested on: RARg:RXRa (NR concentration 270 nM, RXRa partner concentration 90 nM)
Outline: as §1

[13] = tested on: RARg homodimer (NR concentration 270 nM)
Outline: as §1

[14] = tested on: RXRa DBDmut IVT, anti-RXR (DBD mutation: RXRa K156A/R161A, NR concentration 90 nM)
Outline: as §1

[15] = tested on: RXRa homodimer (NR concentration 180 nM)
Outline: as §1

[16] = tested on: THRa:RXRa (NR concentration 90 nM, RXRa partner concentration 90 nM)
Outline: as §1

[17] = tested on: THRa homodimer (NR concentration 90 nM)
Outline: as §1

[18] = tested on: VDR homodimer (NR concentration 270 nM)
Outline: as §1

Row | Sequence | PBM binding z-score [1] | PBM binding z-score [2] | PBM binding z-score [3] | PBM binding z-score [4] | PBM binding z-score [5] | PBM binding z-score [6] | PBM binding z-score [7] | PBM binding z-score [8] | PBM binding z-score [9] | PBM binding z-score [10] | PBM binding z-score [11] | PBM binding z-score [12] | PBM binding z-score [13] | PBM binding z-score [14] | PBM binding z-score [15] | PBM binding z-score [16] | PBM binding z-score [17] | PBM binding z-score [18]
1 | CAAACTAGGTCGCCGGAAGGTCAAAGTCCGCATG | 6.5 | 6.56 | 2.57 | 0.739 | 3.61 | 4.72 | 0.959 | 5.67 | 0.693 | 3.94 | 4.43 | 6.47 | 4.32 | 1.22 | 4.39 | 3.68 | 1.44 | 2.39
2 | TCATATAGGTAAATGCTACGTGAAAGTCCGATCT | 3.82 | 2.01 | 1.39 | 1.49 | 0.811 | 0.667 | 0.362 | 0.641 | 0.913 | 0.222 | -0.0537 | 0.346 | 0.292 | 1.58 | 0.839 | -0.0231 | 0.0102 | 0.41
3 | TAGCCTAGGGCATGCGGGCCAGTATAGTGTCGGC | -0.968 | 0.354 | -0.499 | -1.43 | -1.51 | -0.802 | -0.955 | -0.692 | -0.647 | 0.881 | 0.409 | 0.0659 | 0.455 | -1.55 | -0.233 | -0.465 | -1.1 | -0.907
4 | TGAATGAGGTTCAAGATCAGGGAACGTGGCGTCG | -0.641 | 0.696 | 0.378 | 0.169 | -0.0825 | 0.583 | -0.309 | 0.775 | 0.0432 | 1.17 | 0.237 | 1.24 | 0.706 | 2.14 | 1.66 | 0.882 | -0.612 | 1.64
5 | CTTCCAAGGTCAATGCTAGGTCAGTGAAAGCATT | 3.33 | 4.08 | 1 | 0.112 | 4.08 | 4.64 | 1.63 | 6.06 | 0.988 | 5.2 | 4.79 | 7.32 | 6.93 | 3.55 | 5.39 | 4.33 | 3.09 | 2.95
6 | CCCAGCAGGCCAGGGTCACTCAAGCATTTCGCTT | -0.567 | 0.512 | -1.55 | -1.26 | 0.406 | 2.46 | -0.562 | 3.22 | -0.754 | 2.62 | 2.82 | 3.02 | 2.79 | 0.022 | 3.26 | 2.81 | 1.3 | 1.55
7 | ATCGAAAGGTCGTGAGGTGCGTATACAGAAAGGC | 0.0193 | 1.75 | 0.734 | 0.404 | 1.37 | 2.98 | 0.197 | 3.01 | 0.318 | 3.85 | 2.59 | 4.2 | 3.57 | 1.16 | 4.65 | 2.45 | -0.17 | 1.59
8 | CCTAGTTGGTCACGAGGTCACACACCGGATATGA | 3.54 | 5.42 | 0.987 | 1.28 | 2.99 | 4.79 | 1.97 | 4.87 | 1.29 | 4.14 | 4.65 | 5.36 | 4.66 | 1.84 | 5.19 | 4.43 | 4.41 | 3.84
9 | TCTTGTAGATCAATAGAGGGTAAGAAAGTGCGCT | 1.96 | 0.858 | 0.311 | 0.811 | 0.572 | 0.854 | -0.0819 | 0.841 | 0.388 | 0.184 | 0.255 | 0.119 | 0.175 | 1.1 | 0.491 | 0.828 | -0.673 | 0.445
10 | TCTCGGAGGACACGAAGCTCAGAGCTTTCCAGAG | 1.41 | -0.21 | -1.23 | -1.14 | -0.926 | -0.254 | -0.712 | -0.204 | -0.988 | 1.24 | 0.381 | 0.265 | 0.869 | 0.583 | -0.175 | 1.23 | 0.177 | -0.5
11 | ATATTTAGGTTAGCTGGGGTCATTCAGACTAGGC | 5.87 | 4.88 | 2.64 | 2.22 | 3.24 | 6.14 | 5.08 | 5.14 | 3.11 | 3.21 | 3.93 | 4.05 | 3.26 | 2.19 | 5.09 | 5.1 | 4.01 | 6.12
12 | TCTTTTAGATCAAAGGTTAAGAAAGCCGAAGCCT | 2.09 | 3.01 | 1.08 | 1.12 | 1.05 | 2.05 | 0.154 | 2.88 | 0.435 | 2.07 | 1.42 | 1.81 | 1.01 | 1.32 | 2.81 | 1.33 | -0.158 | -0.294
13 | CTCGAAAGGTCGTGCTCAGTTGAGTATACCAAAC | 0.724 | 1.41 | 0.908 | 0.182 | 1.01 | 3.56 | 0.333 | 3.85 | 0.101 | 3.85 | 2.57 | 4.35 | 3.63 | 1.71 | 4.77 | 2.66 | 0.251 | 0.971
14 | TCTAGTAGTTGAAGGGCAACCGACGAGTCCGTTT | 1.78 | 0.527 | 0.13 | -0.187 | 0.499 | 0.507 | 0.346 | -0.0241 | 0.58 | 1.4 | 1.29 | 0.178 | 0.164 | 1.02 | 0.622 | 0.117 | -0.38 | 0.676
15 | CGAACAAGGTCAAGGACAGTGAATCTCCGCACGC | 4.85 | 4.49 | 1.31 | 0.251 | 2.38 | 3.97 | 0.628 | 4.74 | 0.971 | 5.2 | 4.07 | 6.08 | 6.35 | 3.61 | 6.26 | 4.03 | 2.93 | 2.3
